Data taken from PubChem BioAssay AID1159580 (chemical genetic matrix, 2015).
The campaign covered roughly 5,500 compounds. About 2,000 (36%) were called active. Another 18% or so got no clear call; they are omitted. Rule as the data show it: active = normalized growth mostly below about 0.91 (no sharp cut-off); inconclusive = no clear call, values can overlap the other calls; inactive = mostly above about 0.92. The list shows a part of the results.

Test: chemical genetic growth profiling, strain panel (AID 1159580);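 also: tested at 20 µM; growth read once vehicle control cultures reached saturation at 30 °C; 1 = growth at the plate median or of vehicle wells; lower values mean less growth of the strain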
Settings: S. cerevisiae deletion strains, growth OD

Measured: normalized growth

COc1cccc2c1CCC1=CC(=O)CC[C@@]12C
inactive: locus YAL013W, strain DEP1, stronger effect = lower value 0.996 | locus YAL021C, strain ccr4, stronger effect = lower value 1.02 | locus YAL026C, strain drs2, stronger effect = lower value 1.01 | locus YAL030W, strain snc1, stronger effect = lower value 0.986 | locus YBL061C, strain skt5, stronger effect = lower value 0.989 | locus YBR009C, strain hhf1, stronger effect = lower value 0.992 | locus YBR021W, strain FUR4, stronger effect = lower value 0.966 | locus YBR023C, strain chs3, stronger effect = lower value 1.01 | locus YBR171W, strain sec66, stronger effect = lower value 0.987 | locus YBR229C, strain ROT2, stronger effect = lower value 1 | locus YBR231C, strain swc5, stronger effect = lower value 1.02 | locus YBR279W, strain paf1, stronger effect = lower value 1 | locus YCL011C, strain gbp2, stronger effect = lower value 0.997 | locus YCL016C, strain dcc1, stronger effect = lower value 0.999 | locus YCL029C, strain bik1, stronger effect = lower value 0.985 | locus YCL069W, strain vba3, stronger effect = lower value 0.993 | locus YCR088W, strain abp1, stronger effect = lower value 0.994 | locus YDL005C, strain med2, stronger effect = lower value 1.02 | locus YDL035C, strain GPR1, stronger effect = lower value 0.976 | locus YDL040C, strain nat1, stronger effect = lower value 1 | locus YDL074C, strain BRE1, stronger effect = lower value 0.944 | locus YDL101C, strain DUN1, stronger effect = lower value 1.01 | locus YDL134C, strain PPH21, stronger effect = lower value 0.995 | locus YDL185W, strain tfp1, stronger effect = lower value 1 | locus YDL192W, strain arf1, stronger effect = lower value 0.993 | locus YDR001C, strain nth1, stronger effect = lower value 1 | locus YDR069C, strain doa4, stronger effect = lower value 0.987 | locus YDR101C, strain arx1, stronger effect = lower value 0.981 | locus YDR137W, strain rgp1, stronger effect = lower value 1.07 | locus YDR150W, strain NUM1, stronger effect = lower value 1 | locus YDR159W, strain sac3, stronger effect = lower value 0.997 | locus YDR162C, strain NBP2, stronger effect = lower value 0.966 | locus YDR195W, strain ref2 1.04 | locus YDR297W, strain sur2, stronger effect = lower value 0.995 | locus YDR318W, strain mcm21, stronger effect = lower value 0.973 | locus YDR334W, strain swr1, stronger effect = lower value 1.02 | locus YDR335W, strain msn5, stronger effect = lower value 1.01 | locus YDR388W, stronger effect = lower value 0.989 | locus YDR392W, strain spt3, stronger effect = lower value 0.984 | locus YDR502C, strain sam2, stronger effect = lower value 0.961 | locus YEL003W, strain gim4, stronger effect = lower value 1 | locus YEL037C, strain rad23, stronger effect = lower value 0.993 | locus YEL061C, strain CIN8 (second series), stronger effect = lower value 1.01 | locus YEL061C, strain CIN8, stronger effect = lower value 1 | locus YER015W, strain faa2, stronger effect = lower value 1.01 | locus YER016W, strain bim1, stronger effect = lower value 1 | locus YER110C, stronger effect = lower value 0.983 | locus YER111C, strain swi4, stronger effect = lower value 1 | locus YER155C, strain BEM2 (second series), stronger effect = lower value 0.989 | locus YER155C, strain BEM2, stronger effect = lower value 1 | locus YER167W, strain BCK2, stronger effect = lower value 0.996 | locus YFR010W, strain ubp6, stronger effect = lower value 1.01 | locus YGL078C, strain dbp3, stronger effect = lower value 0.998 | locus YGL086W, strain mad1, stronger effect = lower value 0.987 | locus YGL167C, strain pmr1, stronger effect = lower value 1 | locus YGL173C, strain kem1, stronger effect = lower value 0.993 | locus YGL227W, strain vid30, stronger effect = lower value 1.01 | locus YGL240W, strain doc1, stronger effect = lower value 0.995 | locus YGL248W, strain PDE1, stronger effect = lower value 0.996 | locus YGL253W, strain hxk2, stronger effect = lower value 1.02 | locus YGR078C, strain PAC10, stronger effect = lower value 0.983 | locus YGR135W, strain pre9, stronger effect = lower value 0.939 | locus YGR229C, strain SMI1, stronger effect = lower value 0.98 | locus YGR252W, strain gcn5, stronger effect = lower value 0.814 | locus YHR013C, strain ard1, stronger effect = lower value 0.967 | locus YHR027C, strain rpn1, stronger effect = lower value 1.01 | locus YHR030C, strain SLT2, stronger effect = lower value 0.994 | locus YHR079C, strain IRE1 (second series), stronger effect = lower value 0.973 | locus YHR094C, strain hxt1, stronger effect = lower value 0.998 | locus YHR129C, strain ARP1, stronger effect = lower value 0.995 | locus YHR142W, strain chs7, stronger effect = lower value 0.975 | locus YHR200W, strain rpn10, stronger effect = lower value 0.989 | locus YIL066C, strain RNR3, stronger effect = lower value 0.955 | locus YIL073C, strain SPO22, stronger effect = lower value 0.949 | locus YIL125W, strain kgd1, stronger effect = lower value 0.992 | locus YIR030C, strain dcg1, stronger effect = lower value 0.983 | locus YJL092W, strain hpr5, stronger effect = lower value 1.02 | locus YJL095W, strain BCK1 (second series), stronger effect = lower value 1 | locus YJL095W, strain BCK1, stronger effect = lower value 0.972 | locus YJL115W, strain asf1, stronger effect = lower value 1.01 | locus YJL129C, strain trk1, stronger effect = lower value 0.973 | locus YJL134W, strain LCB3, stronger effect = lower value 1.01 | locus YJL154C, strain vps35, stronger effect = lower value 1 | locus YJL164C, strain tpk1, stronger effect = lower value 0.996 | locus YJL166W, strain qcr8, stronger effect = lower value 0.987 | locus YJL168C, strain set2, stronger effect = lower value 0.984 | locus YJL187C, strain SWE1 (second series), stronger effect = lower value 0.989 | locus YJR043C, strain POL32, stronger effect = lower value 0.97
